Data published in PubChem BioAssay (EPA / NIEHS).
The source made the active and inactive calls. The calls were made as follows: active = hit-call score of the fitted dose curve at least 0.9, where 1 is the maximum; inactive = score below 0.9.

Key:
Conditions in all cases: mRNA level, 48 h; actives raise or lower the signal
[1] = read-out: Cytochrome P450 (CYP24A1), CYP24A1 (gene 1591); test: LTEA_HepaRG_CYP24A1: Life Technologies and Expression Analysis (LTEA) Assay for Cytochrome P450 (CYP24A1) using HepaRG (AID 2283478)
Summary of the method: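 Gene expression of CYP24A1 by TaqMan qRT-PCR in HepaRG after 48 h treatment, highest concentration 100 uM; activity fitted in both directions relative to DMSO vehicle.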

[2] = read-out: Cytochrome P450 (CYP1A2), CYP1A2 (gene 1544); test: LTEA_HepaRG_CYP1A2: Life Technologies and Expression Analysis (LTEA) Assay for Cytochrome P450 (CYP1A2) using HepaRG (AID 2283479)
Summary of the method: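 In duplicate wells, HepaRG cultures maintained in 0.5% DMSO were treated 48 h across an 8-point, half-log series topping at 100 uM; phenobarbital (1 mM) served as induction control. Expression was read by qRT-PCR.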

[3] = read-out: cysteine-aspartic acid protease (CASP8), CASP8 (gene 841); test: LTEA_HepaRG_CASP8: Life Technologies and Expression Analysis (LTEA) Assay for cysteine-aspartic acid protease (CASP8) using HepaRG (AID 2283480)
Summary of the method: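 HepaRG, 48 h exposure, duplicate wells; 8 conc, half-log from 100 uM, 0.5% DMSO. Serum-free induction medium. CASP8 mRNA by TaqMan qRT-PCR, norm. ACTB/GAPDH/POLR2A; gain/loss fitted vs DMSO.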

[4] = read-out: Cytochrome P450 2C19 (Homo sapiens) (UniProt P33261); test: LTEA_HepaRG_CYP2C19: Life Technologies and Expression Analysis (LTEA) Assay for CYP2C19 using HepaRG (AID 2283482)
Summary of the method: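 Endpoint: CYP2C19 mRNA change, bidirectional fit vs 0.5% DMSO. Cells: HepaRG, 48 h exposure, eight-point series topping at 100 uM. Quantitation: qRT-PCR normalized to ACTB, GAPDH, POLR2A.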

CYP2C8 (gene 1558) = test: LTEA_HepaRG_CYP2C8: Life Technologies and Expression Analysis (LTEA) Assay for CYP2C8 using HepaRG (AID 2283483)
Summary of the method: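 CYP2C8 mRNA induction or loss, by qRT-PCR normalized to ACTB/GAPDH/POLR2A, is read in HepaRG cells after 48 h treatment. Concentrations run from 100 uM down in half-log dilutions, with 0.5% DMSO as vehicle and baseline.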

CYP2E1 (gene 1571) = test: LTEA_HepaRG_CYP2E1: Life Technologies and Expression Analysis (LTEA) Assay for CYP2E1 using HepaRG (AID 2283485)
Summary of the method: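 Differentiated HepaRG cells were treated in duplicate for 48 h with chemicals in 0.5% DMSO, from 100 uM downward in half-log dilutions. RNA was then analysed by qRT-PCR for CYP2E1 induction or loss.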

CYP4A11 (gene 1579) = test: LTEA_HepaRG_CYP4A11: Life Technologies and Expression Analysis (LTEA) Assay for CYP4A11 using HepaRG (AID 2283486)
Summary of the method: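 Human hepatic HepaRG cultures receive duplicate 48 h exposures across a concentration-response series topping at 100 uM. Expression changes in CYP4A11 are measured by qRT-PCR relative to DMSO controls.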

[5] = read-out: Cytochrome P450 3A4 (Homo sapiens) (UniProt P08684); test: LTEA_HepaRG_CYP3A4: Life Technologies and Expression Analysis (LTEA) Assay for CYP3A4 using HepaRG (AID 2283487)
Summary of the method: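 Differentiated HepaRG cells in serum-free induction medium exposed in duplicate for 48 h to 8 half-log concentrations up to 100 uM in 0.5% DMSO. CYP3A4 mRNA measured by qRT-PCR normalized to ACTB, GAPDH and POLR2A; bidirectional fit versus DMSO.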

[6] = read-out: DNA damage-inducible transcript 3 (DDIT3), DDIT3 (gene 1649); test: LTEA_HepaRG_DDIT3: Life Technologies and Expression Analysis (LTEA) Assay for DNA damage-inducible transcript 3 (DDIT3) using HepaRG (AID 2283488)
Summary of the method: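 Changes in DDIT3 transcript, in either direction relative to 0.5% DMSO vehicle, were quantified by TaqMan qRT-PCR after 48 h chemical exposure of HepaRG cells at 8 concentrations, maximum 100 uM.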

[7] = read-out: Pro-epidermal growth factor (Homo sapiens) (UniProt P01133); test: LTEA_HepaRG_EGF: Life Technologies and Expression Analysis (LTEA) Assay for Epidermal growth factor (EGF) using HepaRG (AID 2283489)
Summary of the method: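 Concentration-response mRNA assay: HepaRG cells dosed 48 h (max 100 uM, 0.5% DMSO), EGF measured by qRT-PCR and normalized to ACTB/GAPDH/POLR2A.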

[8] = read-out: Early growth response protein 1 (EGR1) transcription factor, EGR1 (gene 1958); test: LTEA_HepaRG_EGR1: Life Technologies and Expression Analysis (LTEA) Assay for Early growth response protein 1 (EGR1) transcription factor using HepaRG (AID 2283490)
Summary of the method: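 Read-out is EGR1 mRNA level by qRT-PCR, normalized to three housekeeping genes and analysed for gain or loss of signal against 0.5% DMSO. Source cells: human HepaRG, treated 48 h at up to 100 uM in half-log dilutions.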

[9] = read-out: Ezrin (EZR), EZR (gene 7430); test: LTEA_HepaRG_EZR: Life Technologies and Expression Analysis (LTEA) Assay for Ezrin (EZR) using HepaRG (AID 2283491)
Summary of the method: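 Differentiated human HepaRG cells, 48 h after plating, were exposed in serum-free induction medium for 48 hours to eight half-log concentrations up to 100 uM in 0.5% DMSO. EZR mRNA was measured by TaqMan qRT-PCR, normalized to ACTB, GAPDH and POLR2A, and fitted bidirectionally against DMSO.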

[10] = read-out: Cytochrome P450 3A7 (Homo sapiens) (UniProt P24462); test: LTEA_HepaRG_CYP3A7: Life Technologies and Expression Analysis (LTEA) Assay for CYP3A7 using HepaRG (AID 2283492)
Summary of the method: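 qRT-PCR of CYP3A7 in HepaRG lysates after 48 h treatment; concentration-response (8 points, max 100 uM) analysed bidirectionally relative to 0.5% DMSO controls.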

CYP3A5 (gene 1577) = test: LTEA_HepaRG_CYP3A5: Life Technologies and Expression Analysis (LTEA) Assay for CYP3A5 using HepaRG (AID 2283493)
Summary of the method: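 mRNA induction or loss of CYP3A5 assessed in HepaRG after 48 h dosing, 100 uM top concentration, duplicate wells; TaqMan qRT-PCR with ACTB, GAPDH, POLR2A normalization; 0.5% DMSO as negative control.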

[11] = read-out: Fatty Acid-Binding Protein 1 (FABP1), FABP1 (gene 2168); test: LTEA_HepaRG_FABP1: Life Technologies and Expression Analysis (LTEA) Assay for Fatty Acid-Binding Protein 1 (FABP1) using HepaRG (AID 2283494)
Summary of the method: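 HepaRG, 48 h post-plating switched to serum-free induction medium, then dosed 48 h (duplicate, 8 pts, ≤100 uM, 0.5% DMSO). RNA → Fluidigm TaqMan qRT-PCR, FABP1 normed to ACTB/GAPDH/POLR2A. Bidirectional curve fit vs DMSO.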

[12] = read-out: Cytochrome P450 4A22 (Homo sapiens) (UniProt Q5TCH4); test: LTEA_HepaRG_CYP4A22: Life Technologies and Expression Analysis (LTEA) Assay for Cytochrome P450 4A22 (CYP4A22) using HepaRG (AID 2283495)
Summary of the method: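 Concentration-response (8 points, max 100 uM, 0.5% DMSO) in human HepaRG liver cells after 48 h exposure. CYP4A22 mRNA by TaqMan qRT-PCR with housekeeping-gene normalization.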

[13] = read-out: Cytochrome P450 7A1 (Homo sapiens) (UniProt P22680); test: LTEA_HepaRG_CYP7A1: Life Technologies and Expression Analysis (LTEA) Assay for Cytochrome P450 7A1 (CYP7A1) using HepaRG (AID 2283496)
Summary of the method: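 Gene expression endpoint in human HepaRG liver cells treated for 48 h with test chemicals (up to 100 uM, 0.5% DMSO). Values come from bidirectional concentration-response fitting versus DMSO.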

[14] = read-out: Cytochrome P450 (CYP2B6), CYP2B6 (gene 1555); test: LTEA_HepaRG_CYP2B6: Life Technologies and Expression Analysis (LTEA) Assay for Cytochrome P450 (CYP2B6) using HepaRG (AID 2283481)
Summary of the method: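 Human HepaRG, 48 h dosing, 0.5% DMSO vehicle, top dose 100 uM. CYP2B6 transcript by qRT-PCR, housekeeping-normalized, bidirectional curve fit.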

CYP2C9 (gene 1559) = test: LTEA_HepaRG_CYP2C9: Life Technologies and Expression Analysis (LTEA) Assay for CYP2C9 using HepaRG (AID 2283484)
Summary of the method: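 Cells plated 48 h, switched to serum-free induction medium, then treated in duplicate for 48 h at eight concentrations (max 100 uM, 0.5% DMSO). RNA then analysed by qRT-PCR for CYP2C9; curves fitted in both directions relative to DMSO.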

[15] = read-out: Glutathione S-Transferase (GSTA2), GSTA2 (gene 2939); test: LTEA_HepaRG_GSTA2: Life Technologies and Expression Analysis (LTEA) Assay for Glutathione S-Transferase (GSTA2) using HepaRG (AID 2283497)
Summary of the method: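 HepaRG, 48 h dosing, 8-pt half-log CRC from 100 uM, 0.5% DMSO vehicle, n=2; RNA → Fluidigm TaqMan qRT-PCR; GSTA2 vs ACTB/GAPDH/POLR2A; gain/loss fit vs DMSO.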

Measured: AC50

Chain of Cytochrome P450 3A4 (Homo sapiens) (P08684 whole entry, looked up): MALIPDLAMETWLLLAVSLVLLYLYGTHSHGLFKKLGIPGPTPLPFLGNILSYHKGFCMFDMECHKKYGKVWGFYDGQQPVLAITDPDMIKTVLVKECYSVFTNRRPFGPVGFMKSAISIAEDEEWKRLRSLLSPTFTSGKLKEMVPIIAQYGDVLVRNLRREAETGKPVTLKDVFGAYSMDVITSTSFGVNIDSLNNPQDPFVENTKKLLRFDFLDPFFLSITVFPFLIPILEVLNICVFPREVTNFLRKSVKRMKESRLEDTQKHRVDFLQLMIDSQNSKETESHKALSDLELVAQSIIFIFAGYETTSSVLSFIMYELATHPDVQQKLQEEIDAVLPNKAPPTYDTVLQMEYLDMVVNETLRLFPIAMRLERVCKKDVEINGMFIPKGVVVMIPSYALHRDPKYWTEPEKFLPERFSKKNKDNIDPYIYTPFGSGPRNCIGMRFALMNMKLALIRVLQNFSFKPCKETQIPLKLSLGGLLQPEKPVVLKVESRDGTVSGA
Chain of Cytochrome P450 2C19 (Homo sapiens) (P33261 whole entry, looked up): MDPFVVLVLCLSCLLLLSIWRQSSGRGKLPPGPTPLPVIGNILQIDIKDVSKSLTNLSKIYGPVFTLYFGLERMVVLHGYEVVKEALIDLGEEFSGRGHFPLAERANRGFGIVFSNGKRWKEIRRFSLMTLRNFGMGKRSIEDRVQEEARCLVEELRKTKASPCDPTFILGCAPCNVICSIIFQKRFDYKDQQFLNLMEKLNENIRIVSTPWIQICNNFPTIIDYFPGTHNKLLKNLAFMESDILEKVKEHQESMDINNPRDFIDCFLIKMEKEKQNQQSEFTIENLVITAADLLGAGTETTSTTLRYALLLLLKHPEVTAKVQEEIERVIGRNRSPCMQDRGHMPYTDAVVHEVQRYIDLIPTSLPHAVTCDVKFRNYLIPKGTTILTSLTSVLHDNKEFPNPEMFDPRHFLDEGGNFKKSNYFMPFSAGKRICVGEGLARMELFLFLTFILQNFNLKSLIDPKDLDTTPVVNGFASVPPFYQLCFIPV
Chain of Cytochrome P450 3A7 (Homo sapiens) (P24462 whole entry, looked up): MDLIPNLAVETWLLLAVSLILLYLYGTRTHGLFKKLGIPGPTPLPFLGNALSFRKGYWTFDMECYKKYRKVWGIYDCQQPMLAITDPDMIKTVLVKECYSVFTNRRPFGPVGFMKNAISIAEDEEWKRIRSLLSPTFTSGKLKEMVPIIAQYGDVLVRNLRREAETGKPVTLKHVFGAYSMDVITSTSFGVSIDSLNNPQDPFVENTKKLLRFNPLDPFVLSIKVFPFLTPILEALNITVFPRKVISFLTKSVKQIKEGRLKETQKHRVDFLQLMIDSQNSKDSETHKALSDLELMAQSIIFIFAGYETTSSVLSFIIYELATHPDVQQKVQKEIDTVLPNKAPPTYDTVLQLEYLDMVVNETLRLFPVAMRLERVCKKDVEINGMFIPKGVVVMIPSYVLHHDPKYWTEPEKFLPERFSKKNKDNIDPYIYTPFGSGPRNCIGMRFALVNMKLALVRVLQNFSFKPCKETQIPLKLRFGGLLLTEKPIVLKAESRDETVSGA

CCNc1cccc(C)c1
not listed: [14] | CYP2C9 (gene 1559) | [15]
inactive: all other assays above

COCCOC[C@H](CC1(C(=O)NC2CCC(C(=O)O)CC2)CCCC1)C(=O)Oc1ccc2c(c1)CCC2 (stereo partly drawn)
not listed: [14] | CYP2C9 (gene 1559) | [15]
inactive: all other assays above

CCOC(=O)C(C)(C)Oc1ccc(Cl)cc1
active: CYP4A11 (gene 1579) 27.6 µM | [12] 25.7 µM
not listed: [4] | CYP2C8 (gene 1558) | [5] | [15]
inactive: all other assays above

CNC(=O)[C@H]1O[C@@H](n2cnc3c(NCc4cc(Cl)ccc4OCc4cc(C)no4)ncnc32)[C@H](O)[C@@H]1N
not listed: [4] | CYP2C8 (gene 1558) | [14] | [15]
inactive: all other assays above

CCCCCCCCCCCC(=O)OC
active: [2] 66.9 µM
not listed: [4] | CYP2C8 (gene 1558) | [14] | [15]
inactive: all other assays above

CCCCCC(=O)O
active: [2] 63.7 µM
not listed: [4] | [14]
inactive: all other assays above

O=C(O)Cc1ccccc1Nc1c(Cl)cccc1Cl
active: [2] 2.69 µM | CYP2E1 (gene 1571) 11.8 µM | [12] 9.92 µM | [13] 1.24 µM
not listed: [4] | CYP2C8 (gene 1558) | [5] | [14]
inactive: all other assays above

COc1cc(-c2nc(NC(=O)c3cc4cc(C)cc(C)c4n3CC(=O)O)sc2CCC2CCCCC2)c(OC)cc1Cl
inactive: [1]
active: [2] 4.88 µM | [3] 11 µM | [4] 7.57 µM | CYP2C9 (gene 1559) 6.47 µM | CYP2E1 (gene 1571) 7.86 µM | CYP4A11 (gene 1579) 8.34 µM | [5] 7.45 µM | [6] 10.9 µM | [7] 29.1 µM | [8] 42.2 µM | [9] 19.8 µM | [10] 7.24 µM | CYP3A5 (gene 1577) 9.6 µM | [11] 4.12 µM | [12] 6.57 µM | [13] 4.44 µM
